Ba CapD inh – CapD enzyme inhibition. purified CapD enzyme, fluorescence intensity read-out; active compounds read low. z-score (concentration not given with the values). hit rate 0.23% among 140,000; in the data active means z-score mostly below about -2.9, no sharp cut-off; inactive means mostly above about -1.9
* marks the source's active call; other numbers are inactive results. The entries come from a sample that favours hits as a whole.

SMILES	Ba CapD inh
CC1=NNC(=O)C1CC(=O)N/N=C/c1ccc(N(C)C)cc1 (stereo unspecified)	41
CN1/C(=C/C(=O)CSC2CCCC2)C(C)(C)c2ccccc21	6.5
Oc1c(C(c2ccccc2)N2CCOCC2)ccc2cccnc12 (stereo unspecified)	-0.8
O=C(CCC1CCCCC1)Nc1ccc(-c2cn3cccnc3n2)cc1	-4.5*
CC(=O)Oc1ccc(C2Nc3c(C(=O)c4ccccc4)cc(Cl)cc3C3C=CCC32)cc1 (stereo unspecified)	-0.005
Cc1ccc(C)n1-c1ccccc1C(=O)O	-1
CCOC(=O)Oc1c(Cl)cc2oc(=O)sc2c1Br	-5.3*
CC1=NNC(=O)C1Cc1ccccc1 (stereo unspecified)	-0.42
COC(=O)c1sccc1-c1ccc(-c2ccn[nH]2)o1	74
O=C(O)/C=C\C(=O)Nc1ccccc1C(=O)O	5.8
CC(=O)Nc1ccc2nc(NC(=O)C(C)(C)C)sc2c1	-0.36
CN(C)/C=C/C(=O)c1ccc(S(=O)(=O)c2ccccc2)cc1	-1.3
COc1ccc(N=Cc2c(O)[nH]c(=S)[nH]c2=O)cc1	0.11
O=C(c1ccc(Cl)cc1)N1CCSC1=S	-3.5*
O=C(NN1S(=O)(=O)c2ccccc2S1(=O)=O)c1cccc(Br)c1	-3.7*
CCC(C)(C)c1ccc(S(=O)(=O)N2CCN(c3cc(C(F)(F)F)nc4ccc(C)cc34)CC2)cc1	4.2
CCc1ccc(N/C(SCc2ccc(Cl)cc2)=C(/C#N)C(=O)NCc2ccco2)cc1	43
CCNc1nc(NCC)n2c(SCC(=O)c3ccccc3)nnc2n1	-0.8
COC(=O)C1C2c3ccccc3OC1(C)N=c1s/c(=C/c3ccc(OCc4ccccc4F)cc3)c(=O)n12 (stereo unspecified)	-0.92
CC1CCc2c(cc(-c3ccccc3)n2-c2ccc(C(=O)NCCN3CCN(C)CC3)cc2)C1 (stereo unspecified)	63
CCc1[nH]c(=O)c(C#N)c2c1CCCC2	42
O=C(O)c1ccc2[nH]c3c(c2c1)CSCC3	-7.4*
COc1ccc(C(=O)NNc2nc3ccccc3nc2C(F)(F)F)cc1	-0.28
CSC(SC)=C(C#N)C(=O)c1cccc(C(F)(F)F)c1	-1.4
Cc1ccc2c(c1)N(C(=O)N1CCCC(C(=O)NCc3ccc(Cl)cc3)C1)CC(C)O2 (stereo unspecified)	-0.8
SMILES	Ba CapD inh
CN(C)c1ccc(/C=C(\C#N)C(N)=C(C#N)C#N)cc1	-0.45
c1ccc(-c2ccc(-c3ccccn3)nc2)nc1	1.2
CSc1sc2ccccc2[n+]1C	0.51
CCCC(CCC)C(=O)Nc1ccccc1	0.7
c1ccc(-c2nsc(N3CCCC3)n2)cc1	0.36
Cc1snc(S(=O)(=O)/C(C#N)=N/Nc2cccc(C(F)(F)F)c2)c1C#N	-2.5
Cc1ccc(C)n1-c1ccc(SCC(=O)O)cc1	-3.4
O=C1NCC(O)=C1/C=N/Nc1ccccc1	-4.4*
COc1nc(N)nc(OC)n1	0.6
COc1cc2[nH]c(=O)n(CCCC(=O)N3CCN(c4cc(Cl)ccc4C)CC3)c(=O)c2cc1OC	1.1
COc1ccc(NC(=O)/C=C/c2ccccc2)cc1	-0.02
O=C1c2ccccc2C(=O)N1N1C(=O)c2ccccc2C1=O	0.02
O=C(Oc1ccc(N(C(=O)c2ccccc2)S(=O)(=O)c2cccs2)cc1)c1ccccc1	0.34
CC(=O)Oc1ccc(C2Nc3ccc(C(C)=O)cc3C3C=CCC32)c(OC(C)=O)c1 (stereo unspecified)	1.3
Cc1cc(C(=O)NC(C)C(C)(C)C)cs1 (stereo unspecified)	0.005
CC1=NN(c2ccc(Cl)c(C(=O)O)c2)C(=O)/C1=C/c1cn(Cc2ccccc2)c2ccccc12	-0.3
CCCCC(O)(c1ccc(N(C)C)cc1)c1ccc(N(C)C)cc1	3.6
CSc1nsc2nc(=O)c(/C=C3\C=CC(=O)C(O)=C3)c(N)n12	-4.5*
O=C(Nc1cccc(C(=O)c2ccccc2)c1)c1ccc([N+](=O)[O-])cc1	-0.51
CCCS(=O)(=O)NCc1cn2ccc(C)cc2n1	11
Cc1cc(N2CCN(c3ccccn3)CC2)n2ncnc2n1	-0.31
CCOC(=O)c1cccc(O)c1O	-2.7*
N#C/C(=C\c1ccc(-c2cccc(C(=O)O)c2)o1)C(=O)NC1CCCCC1	-2.2
CCc1ccc(C(=O)c2cc3ccc(O)cc3oc2=O)cc1	-3.6
CC(C)NC(=O)c1ccc2c(=O)n(Cc3ccco3)c(=S)[nH]c2c1	-5.1*
SMILES	Ba CapD inh
Cc1ccc(Nc2coc3ccc4c(C)cc(=O)oc4c23)cc1	-0.33
COc1ccc(-c2nc3c(sc(=S)n3-c3ccccc3)c(=O)[nH]2)cc1	0.71
N#Cc1c(-n2cccc2)sc2c1CCN(c1ccc([N+](=O)[O-])cc1)C2	0.15
CCOC(=O)C1=CN(Cc2ccc(OC)cc2)C=C(C(=O)OCC)C1c1cc(OC)c(O)c(OC)c1	5
CSc1ccc(C2CC(=O)NC3=C2C(=O)CCC3)cc1 (stereo unspecified)	0.52
CCC(=O)Nc1ncnc2sc3c(c12)CCCC3	-0.07
COc1cc(/C=C2/C(=N)N3C(=NC2=O)SN=C3S(=O)(=O)C(C)C)cc(Cl)c1OC(=O)c1ccco1	-1.3
Nc1c(Nc2ccc(F)cc2)sc2c(O)cc(=O)[nH]c12	-4.1*
CC(=O)N(c1ccc(N(C(C)=O)S(=O)(=O)c2cccs2)cc1)S(=O)(=O)c1cccs1	-3.8
CN1C(=O)/C(=C/c2cccn2C(C)(C)C)C(=O)NC1=S	-4.5*
O=C(Cc1c(O)c2ccccc2[nH]c1=O)Nc1ccc(F)cc1	0.5
O=c1[nH]c(=S)[nH]c(O)c1N=Nc1ccc(O)cc1	-3.9*
Cc1ccc(S(=O)(=O)c2nc(C)oc2N(C)C)cc1	-3*
CN(C)/C=C/C(=O)c1cccc(C(F)(F)F)c1	-1.8
COc1ccc(-c2[nH]ncc2CN2CCC(O)(c3ccc(Cl)cc3)CC2)cc1	-0.2
COc1ccc(NC(=O)c2cc3nc(-c4ccccc4)cc(C(F)(F)F)n3n2)c(OC)c1	0.19
O=C(O)c1ccc([N+](=O)[O-])c2c1NC(c1ccc([N+](=O)[O-])cc1)C1CC=CC21 (stereo unspecified)	-0.53
N#CC(C#N)=NNc1ccccc1C(N)=O	-6*
CC1CC(C)CN(C(=O)COC(=O)/C=C/c2ccco2)C1 (stereo unspecified)	-1.7
S=c1[nH]nc(-c2cccnc2)n1/N=C/C=C/c1ccco1	-2.5
COc1cc2ncnc(Nc3ccccc3)c2cc1OC	3.1
Cc1cc(N2CCc3ccccc32)n2ncnc2n1	-4.7*
CN(C(=O)CSc1ncnc2ccccc12)c1ccccc1	0.68
COc1ccc(NC(=O)c2ccc3c(=O)n(-c4ccc(OC)c(OC)c4)c(=S)[nH]c3c2)cc1OC	-0.43
Cc1ccc(C)c(NC(=O)c2cccs2)c1	0.76
COC(=O)c1sc(-c2ccccc2)cc1NC(=O)C1COc2ccccc2O1 (stereo unspecified)	0.68
COc1cccc(OCC(=O)NC(C)C)c1	-1.2
O=C(NN1S(=O)(=O)c2ccccc2S1(=O)=O)c1cc(-c2ccccc2)n[nH]1	-2.6
